Wnt act: activators of Wnt/beta-catenin signaling; Wnt/beta-catenin reporter cell assay, activator, plate reader; activation, % at 9.35 µM; 300,000 tested, 1.2% active; AID 743398; in the data active = activation above about 30%, passing the limit was not always enough; inconclusive = no clear call, values can overlap the other calls
esBAF inh: blocks esBAF chromatin remodeling in mouse ES cells; Bmi1-luciferase knock-in reporter, 24 h; 100% = twice the neutral-well signal; reporter increase, % at 12.5 µM; 350,000 tested, 2% active; AID 602393; in the data active = activation above about 40%; inconclusive = no clear call, values can overlap the other calls;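 note: a rise in the Bmi1 reporter signal indicates esBAF inhibition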
MITF TRPM1 HTS: increases MITF-driven TRPM1 promoter luciferase signal; 300,000 tested, 0.75% active; activation, % at 12.5 µM; AID 588334; SK-MEL-5 TRPM1-promoter luciferase, 24 h; % of positive control, neutral wells = 0;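 active = mean activation of at least 80% with every replicate also reaching 80%; inconclusive = mean reaches 80% but some replicate falls short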
miR-122 sensor: blocks miR-122 activity in Huh7 sensor cells; 340,000 tested, 0.3% active; activation (reporter increase), % at 12.5 µM; Huh7 miR-122 Renilla luciferase sensor, 48 h; neutral wells = 0, positive control = 100;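 active = mean replicate activation score at least 90 and every replicate individually at or above 90; inconclusive = only one of the two criteria met; inactive = neither criterion met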;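 note: higher luciferase means less miR-122 activity so hits act as miR-122 inhibitors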
HIV Env fusion: blocks HIV Env-driven cell-cell fusion; inhibition, % at 12.3 µM; HeLa-JRFL Env/CEM21 cell fusion, luciferase; 360,000 tested, 1.1% active; AID 651610;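 active = mean replicate inhibition score of at least 50 and every replicate individually at or above 50; inconclusive = only one of the two criteria met; inactive = mean below 50 and not all replicates reaching 50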
Numbers stand for hits; - = inactive; ? = inconclusive; . = no result shown; [ ] = another dose, or the depositor's remark. The list is not random: actives were taken first. Their share in the collection is about 3.4%.

SMILES	Wnt act	esBAF inh	MITF TRPM1 HTS	miR-122 sensor	HIV Env fusion
CCN(CC(O)CON=C1c2ccccc2-c2ccccc21)S(=O)(=O)c1ccc(Cl)cc1 (configuration not stated)	.	.	-	.	77
COCCn1c(C)nnc1SCC(=O)Nc1ccccc1[N+](=O)[O-]	51	.	-	.	-
Cc1ccc(C(=O)NNC(=O)c2ccc(C)cc2)cc1	-	.	-	.	-
Cc1ccc(S(=O)(=O)N(C)C[C@H]2Oc3c(NC(=O)Nc4ccc5c(c4)OCO5)cccc3C(=O)N([C@H](C)CO)C[C@@H]2C)cc1	.	-	.	-	-
CCCNC(=O)C(=O)NCc1ccccn1	-	.	-	.	-
COCC(=O)Nc1c(C(=O)Nc2cccc(OC)c2)oc2ccccc12	?	-	97	-	-
O=C(Cn1ncc2c(=O)oc3ccccc3c21)N1CCC(N2CCCCC2)CC1	-	-	.	-	74
Cc1ccc(NCC(=O)N/N=C/c2cc3ccccc3nc2Cl)cc1	.	61.1	.	-	-
COc1ccc(CCN2C(=S)NC3CC2(C)Oc2ccc([N+](=O)[O-])cc23)cc1OC (configuration not stated)	.	-	.	-	59
CS(=O)(=O)Nc1ccc2c(c1)[C@H]1C[C@H](CC(=O)NCc3ccc(-c4ccccc4)cc3)O[C@H](CO)[C@H]1O2	.	-	.	-	77.8[16.7 µM]
CO[C@@H]1CN(C)C(=O)c2cc(NC(=O)C3CC3)ccc2OC[C@@H](C)N(Cc2cccc(F)c2)C[C@H]1C	.	-	.	.	.
O=C1c2ccccc2CN1CCSC(=S)N1CCOCC1	41	.	-	-	.
CN(C)c1ccc(C=Cc2ccnc3c(O)cccc23)cc1	-	-	.	-	-
CCCC1(C)Nc2ccccc2-c2nc3ccccc3n21 (configuration not stated)	.	67	-	-	-
Cc1ccccc1NC(=O)C[C@H]1CC[C@H]2[C@@H](COc3ccc(NC(=O)NC(C)C)cc3C(=O)N2C)O1	.	.	.	.	-
COc1ccc(NC(=O)Nc2ccc3c(c2)CC(=O)N([C@@H](C)CO)C[C@H](C)[C@@H](CN(C)S(=O)(=O)c2ccc(OC)cc2)O3)cc1	.	-	.	-	-
Cc1ccc(C)n1-c1cccc(NC(=O)c2ccccc2)c1	.	.	-	.	.
CC(C)C1N=C(c2ccc3c(c2)OCO3)CC(c2ccccc2O)N1 (configuration not stated)	.	47	-	-	.
Cc1nc(Nc2nc(CSc3nc4ccccc4[nH]3)cc(=O)[nH]2)nc2ccccc12	.	.	-	?	161
CNC(=O)c1ccc2snnc2c1	-	-	.	-	-
O=c1oc(CCCO)cc2ccc(/C=C/c3cccc([N+](=O)[O-])c3)cc12	?	49.2	91.9	-	-
OCCc1ccc(NCCc2cccs2)cc1	-	53.9	.	-	-
CCOc1ccc(N/C=C/C(=O)c2ccc(OC)cc2)c([N+](=O)[O-])c1	-	73	98	-	-
Cc1ccc(S(=O)(=O)Nc2ccc3c(c2)C(=O)N([C@@H](C)CO)C[C@@H](C)[C@@H](CN(C)Cc2ccc(Cl)c(Cl)c2)OCCCC[C@@H](C)O3)cc1	.	-	.	-	-
O=C(NC1CCCCC1)C(c1ccccc1F)n1c(=O)c(-c2ccco2)nc2ccccc21 (configuration not stated)	-	.	.	.	59
SMILES	Wnt act	esBAF inh	MITF TRPM1 HTS	miR-122 sensor	HIV Env fusion
CCc1ccc(O)c(-c2cc(C(=O)Nc3cccnc3)[nH]n2)c1	?	55.8	108.6	-	-
O=C(C=NNc1ccccc1)c1ccccc1	58.2	-	-	.	-
O=C(O)c1ccc(N/N=C/c2cccc3cccnc23)cc1	41	.	-	-	-
CCCNC1=C(N(C(C)=O)c2cccc(F)c2)C(=O)c2ccccc2C1=O	-	-	-	-	78
O=C(Nc1ccc(Br)c(C(F)(F)F)c1)c1ccccc1	-	.	-	.	-
N#Cc1ccccc1OCC(=O)NC1CCCCCC1	-	46	.	-	-
COc1ccc(OC)c(S(=O)(=O)N2CCNCC2)c1	-	-	-	171.6	-
Cc1ccc(/C=C/C(=O)c2ccc(N3CCOCC3)cc2)s1	-	.	91.5	-	-
Cc1ccc(-c2nc3ccccc3nc2NN)cc1	44	.	.	-	-
COc1ccc(-c2nc3ccccc3s2)cc1	-	.	-	.	-
CN(N=O)c1ccc(C=C2C=Cc3ccccc32)cc1	-	.	-	.	-
COc1ccc(NC(=O)CCC(=O)c2cccs2)cc1S(=O)(=O)Nc1ccc(Cl)cc1	.	-	-	322	-
Cc1cc(C)nc(NC(=O)c2ccc(Br)cc2)n1	-	-	-	.	-
C/C(=N/NC(=O)c1cccs1)c1cccs1	-	.	.	-	-
CCOc1cnc(-c2ccc(Cl)cc2)o1	.	.	-	-	.
CCC(=O)N1CCC1(C)C(=O)Nc1cc(-c2ccccc2)nn1C (configuration not stated)	-	65	.	-	-
COc1ccc(OCC(=O)Nc2ccccc2N2CCCCC2)cc1	-	-	-	-	74
CCN(CC)c1ccc(C(=C2C=CC(=[N+](CC)CC)C=C2)c2ccccc2)cc1	-	.	-	.	80.6
COc1ccc(-c2ccc(SCC(=O)Nc3nnc(C)s3)nn2)cc1	35	.	-	.	-
C[C@H](CO)N1C[C@H](C)[C@@H](CN(C)Cc2ccccc2)Oc2ccc(NC(=O)Nc3ccc4c(c3)OCO4)cc2CC1=O	.	-	.	-	-
CN1CCN(C(=O)c2ccccc2-c2nc(-c3ccccc3)no2)CC1	-	48	-	-	.
c1cncc(-c2nc3ccccc3s2)c1	?	?	85.1	-	-
CC(=O)C1=C(C)N(Cc2ccc(Br)cc2)C(=S)NC1c1cccc(Br)c1 (configuration not stated)	-	.	.	.	?
Cc1cc(NC2CCCCC2)nc(NCc2ccccc2)n1	-	.	-	.	53.7
C[C@@H]1CN([C@H](C)CO)C(=O)c2cccc(NC(=O)c3ccncc3)c2O[C@@H]1CN(C)CC1CCCCC1	.	-	.	-	-
SMILES	Wnt act	esBAF inh	MITF TRPM1 HTS	miR-122 sensor	HIV Env fusion
COc1ccc(S(=O)(=O)Nc2ccc3c(c2)C(=O)N([C@@H](C)CO)C[C@@H](C)[C@@H](CN(C)C(=O)c2ccccc2)OCCCC[C@@H](C)O3)cc1	.	-	.	-	-
C[C@H]1CN([C@@H](C)CO)C(=O)c2cccc(NC(=O)c3nc4ccccc4s3)c2O[C@H]1CN(C)CC1CC1	.	-	.	-	-
O=C(C[C@H]1CC[C@@H]2[C@H](COC[C@H](O)CN2C(=O)c2ccccc2)O1)N1CCc2ccccc2C1	.	-	.	-	.
CCCNC(=O)C[C@H]1C[C@H]2c3cc(NC(=O)Nc4ccccc4)ccc3O[C@H]2[C@@H](CO)O1	.	-	.	-	-
O=C(Nc1ccc(F)cc1)Nc1ccc(N2CCOCC2)c2nonc12	-	.	93.9	.	-
CCCNC(=O)C[C@@H]1CC[C@@H]2[C@H](COc3ccc(NC(=O)COC)cc3C(=O)N2C)O1	.	-	.	-	-
COc1cccc(NC(=O)CN(C)C(=O)c2csc3c2CCCC3)c1	-	-	-	-	.
COc1ccc(OCc2cc(C(=O)N(C)Cc3nccn3C)no2)c2ccccc12	-	-	-	-	-
Cn1c(N)c(C(=O)N/N=C/c2ccccc2)sc1=S	-	.	.	-	-
CCCN(C)C[C@@H]1Oc2ncc(C#Cc3ccccc3OC)cc2C(=O)N([C@H](C)CO)C[C@@H]1C	.	-	.	-	-
O=C(Nc1ccc(F)c(Cl)c1)C1CCCN(C2=NS(=O)(=O)c3ccccc32)C1 (configuration not stated)	-	-	-	-	.
Cc1ccc(-c2cc(C(=O)NC3CCCCC3)no2)cc1	-	-	114.2	.	-

Screening results deposited in PubChem BioAssay by Broad Institute.
